# AHR act = AHR activators, primary screen, cell-based, luminescence, luciferase reporter, human; activation, % at 5 µM; AID 2796, 2010; AHR-responsive luciferase reporter cells; 320,000 compounds, 2.5% hits; Aryl hydrocarbon receptor (Homo sapiens), P35869; in the data active = activation above about 47%;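 note: 0% = vehicle wells and 100% = reference agonist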
# NR3A LBD binder = binders of NR3A ligand-binding domain, primary screen, biophysical, differential scanning fluorimetry, uHTS; NR3A LBD differential scanning fluorimetry, Tm shift; 0% = protein alone, 100% = glycine-bound protein; Tm shift relative to glycine control, % at 25 µM; 340,000 compounds, 2.5% hits;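 active = melting temperature shift of at least 10% of the positive control shift, at one fixed dose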
# ADAM17 inh = ADAM17 inhibitors, primary screen, biochemical, QFRET; Disintegrin and metalloproteinase domain-containing protein 17 (Homo sapiens), P78536; recombinant ADAM17, EDANS/DABCYL FRET peptide cleavage; inhibition, % at 6.95 µM; 370,000 compounds, 0.83% hits;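 active = inhibition above the mean of compounds lying between control limits plus 3 SD, set per campaign, cut at about 8.5% in these data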;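 note: 0% = DMSO-only wells as the low control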
# KLK7 zymogen act = proKLK7 zymogen activators, primary screen, biochemical, fluorescence intensity; purified proKLK7, EDANS-DABCYL substrate fluorescence; 100% is mature enzyme control, 0% vehicle; activation, % at 7 µM; 370,000 compounds, 0.9% hits;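 active = activation above the mean of all tested compounds plus 3 SD, computed per campaign excluding outliers beyond control limits, cut at about 13% in these data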
# Target sequence (P49862 whole entry, looked up): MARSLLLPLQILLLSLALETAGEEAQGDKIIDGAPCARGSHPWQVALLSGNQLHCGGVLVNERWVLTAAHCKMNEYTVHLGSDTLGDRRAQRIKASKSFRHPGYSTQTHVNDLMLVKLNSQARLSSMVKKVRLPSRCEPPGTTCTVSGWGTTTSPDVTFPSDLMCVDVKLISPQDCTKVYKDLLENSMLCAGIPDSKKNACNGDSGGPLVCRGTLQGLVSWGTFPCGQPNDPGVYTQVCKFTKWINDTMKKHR
# rCAG binder = binders of r(CAG) RNA repeats, primary screen, biochemical, fluorescence; 370,000 compounds, 1.3% hits; r(CAG) RNA repeat, TO-PRO-1 dye displacement fluorescence; AID 651821, 2012; inhibition, % at 3 µM;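 active = inhibition above the plate cutoff, the mean of all test compounds on that plate plus 3 SD, cut at about 35% in these data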;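 note: 0% = DMSO alone and 100% = 100 µM mitoxantrone as full dye displacement; higher means more dye released from RNA so lower well fluorescence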
# ADAM10 inh = human ADAM10 inhibitors, primary screen, biochemical, QFRET, HTS; recombinant ADAM10, EDANS/DABCYL FRET peptide cleavage, 3 h; inhibition, % at 7 µM; 370,000 compounds, 0.62% hits;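 active = inhibition above a per-campaign cutoff equal to the mean of compounds falling between control-based bounds plus 3 SD, cut at about 20% in these data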;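 note: 0% = DMSO wells while the 100% control is not disclosed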
# AHR act confirm = AHR activators, confirmation, cell-based, luminescence, luciferase reporter, human. shares compounds with AHR act. human cells, AHR-responsive luciferase reporter. activation, % at 9 µM. 2,300 compounds, 87% hits. AID 2845, 2010; in the data active = activation above about 49%;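 note: HepG2 hepatoma cells carrying a DRE-driven firefly luciferase reporter; 0% = vehicle wells and 100% = reference agonist wells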
# PXR counter = human PXR activators, counter-screen for AHR activator project, cell-based, luciferase luminescence; shares compounds with AHR act; cell-based PXR reporter; activation, % at 11.6 µM; 2,300 compounds, 88% hits; in the data active = activation above about 11%;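 note: human hepatoma DPX-2 cells expressing full-length human PXR; 0% = DMSO and 100% = reference agonist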
# Active calls of the source: *; i = inactive; . = not tested or not shown. An excerpt weighted towards active compounds, which were near 7% of everything screened.
SMILES,AHR act,NR3A LBD binder,ADAM17 inh,KLK7 zymogen act,rCAG binder,ADAM10 inh,AHR act confirm,PXR counter
N=c1n(CC(=O)c2ccc(Br)cc2)c2ccccc2n1Cc1ccccc1,124*,-8,-5,-1,15,-10,81*,46*
O=C(C1CCN(c2ncnc3c2sc2cccc(F)c23)CC1)N1CCN(Cc2ccccc2)CC1,.,.,-8,-2,4,-31,.,.
CC(=O)n1cc([C@H]2C=C(C(=O)NCc3ccccc3)O[C@@H](OCCCCO)C2)c2ccccc21,87*,-4,-4,-1,5,-8,106*,61*
Cc1cccc(NC(=O)C2CCCN(c3cnccn3)C2)c1 (stereo not given),88*,0,-12,0,-4,-36,70*,32*
Cc1c(O)c(CN2CCCC2)cc2c1oc(=O)c1ccccc12,22,-2,-5,0,7,-19,.,.
Cn1c(CNc2ccc(Br)cc2)nc2ccccc21,108*,-2,-5,0,0,5,185*,48*
Cc1cc(C)c2[nH]c(O)c(N=NC(=S)NCC3CCCO3)c2c1 (stereo not given),124*,1,0,0,9,-6,100*,114*
COC(=O)[C@]12C[C@H](CC(=O)N3CCCC3)C(=O)N(Cc3ccco3)C1=C[C@H](C1CCCC1)O[C@@H]2C,.,.,-1,0,-3,4,.,.
COc1ccccc1NC(=O)c1ccc2[nH]c(C)c(C)c2c1,113*,20*,-1,0,12,3,133*,69*
Cn1cc(C(=O)N/N=C/c2cccc([N+](=O)[O-])c2)c2ccccc21,99*,9,1,0,3,2,41,19*
COc1ccc(-c2ccccc2C2Cc3nnccc3CN2)cc1 (stereo not given),.,.,-1,1,5,4,.,.
Cc1ccc2c(c1)[nH]c1c(N3CCN(Cc4ccccc4)CC3)ncnc12,26,-13,-23,1,-2,-65,.,.
O=C(Nc1ccc2nn(-c3ccccc3)nc2c1)c1ccco1,33,7,-35,-12,12,-91,.,.
CC(=O)Oc1cccc(NC(=O)c2cccc(C(=O)Nc3cccc(OC(C)=O)c3)c2)c1,4,-6,-1,1,1,1,.,.
Cn1c(-c2ccc(Br)o2)nc2cc(Br)ccc21,116*,13*,2,0,1,5,125*,20*
COc1ccc(/C(C)=N/NC(=O)CNC(=O)c2cccnc2)c(OC)c1,2,-1,0,0,-1,15,.,.
O=C(Nc1ccc(F)cc1Cl)C1CCCN1S(=O)(=O)c1cccc2cccnc12 (stereo not given),.,.,1,1,0,-3,.,.
COc1cccc(C(=O)N2CCN(Cc3cn[nH]c3-c3ccc(F)cc3F)CC2)c1,2,-1,-5,0,-4,-5,.,.
CCOC(=O)c1cc2c(=O)n3ccccc3nc2n(Cc2ccco2)c1=NC(=O)c1ccccc1OCC,2,0,i,11,6,i,.,.
N#CC1=C(N)Nc2nc3ccccc3n2C1c1ccc(Cl)cc1 (stereo not given),99*,38*,-3,2,3,-14,69*,49*
O=C(NCC1CCCCC1)c1cc2ccccc2cc1O,17,8,-6,-21,9,-19,.,.
O=C1C(Cl)=C(N2CCOCC2)C(=O)N1CCc1ccccc1,92*,0,-3,0,-5,-3,117*,16*
COc1ccc2nc3cccc(OC)c3nc2c1,23,0,0,-1,1,-4,.,.
CC(C)c1cc(=O)n2[nH]c(N)nc2n1,3,1,-3,0,-1,-2,.,.
O=C(Nc1cc(Cl)ccc1Cl)c1ccc(-c2ccccc2)cc1,87*,2,2,0,1,2,90*,29*
SMILES,AHR act,NR3A LBD binder,ADAM17 inh,KLK7 zymogen act,rCAG binder,ADAM10 inh,AHR act confirm,PXR counter
COc1ccccc1OCc1nc(C#N)c(N2CC(C)CC(C)C2)o1 (stereo not given),91*,3,0,0,-1,6,86*,86*
O=C(CN1CCOCC1)Nc1cc(C(F)(F)F)ccc1Cl,4,1,-3,0,-1,-7,.,.
O=C(NCc1cccnc1)c1ccc(-c2ccccc2[N+](=O)[O-])o1,87*,-3,0,-1,0,-9,95*,39*
O=C(N/N=C/C(Cl)=C/c1ccc([N+](=O)[O-])cc1)C(=O)Nc1ccc(C(=O)O)cc1,0,1,-4,0,-1,0,.,.
COc1cc(C#Cc2c(-c3cncn3C)n(C)c3ccc(-c4ccc5[nH]ccc5c4)cc23)cc(OC)c1,105*,2,-94,-46,21,-291,80*,28*
CCOC(=O)c1c(N/N=C/c2ccncc2)n[nH]c1C,97*,2,3,0,1,6,66*,15*
Cc1cc(Cl)ccc1OCCCC(=O)OCC(N)=O,0,0,-1,0,-1,7,.,.
Cc1ccc2c(C)c(C(=O)N3CCN(c4cnccn4)CC3)oc2c1C,92*,1,-23,-4,-8,-67,114*,25*
CC(O)(c1ccc(F)c(F)c1)c1nc(-c2ccc(S(C)(=O)=O)cc2)cs1 (stereo not given),.,.,2,0,4,7,.,.
Cc1c(-c2ccn[nH]2)cc(NC(=O)c2ccc(Cl)cc2)c(=O)n1N,86*,-4,-3,1,-1,-7,105*,.
Cn1ncc(C(=O)Nc2ccc(OC(F)(F)F)cc2)c1-n1cccc1,80*,1,0,0,-6,-2,100*,30*
CCCCC(=O)Nc1nn(CC(C)C)c2nc3ccccc3cc12,39,-2,-5,0,1,-16,.,.
O=C(NCCc1ccc(Cl)cc1)c1ccc2c(c1)ncn2C1CCCCC1,.,.,0,0,3,-1,.,.
Cc1ccccc1CN1CCCCC(NC(=O)Nc2ccccc2)C1=O (stereo not given),.,.,-1,0,3,-1,.,.
COc1ccc([N+](=O)[O-])cc1N/C(=N/S(=O)(=O)c1ccccc1)c1ccccc1,113*,3,1,0,2,6,84*,133*
COC(=O)[C@]12C[C@H](CC(=O)N3CCN(C(=O)c4ccco4)CC3)C(=O)N(CCC3=CCCCC3)C1=C[C@H](COCc1ccccc1)O[C@@H]2C,.,.,1,1,5,6,.,.

# Source: PubChem (several laboratories)
